Hit rate of the full screen: of about 7,900 compounds, about 400 (5.1%) showed an effect of 50% or more. The full list was thinned out, with strong results kept by preference.

Parkinson's disease protein 7 (PARK7/DJ1), sequence (Q99497 whole entry, looked up, the tested form may be a part): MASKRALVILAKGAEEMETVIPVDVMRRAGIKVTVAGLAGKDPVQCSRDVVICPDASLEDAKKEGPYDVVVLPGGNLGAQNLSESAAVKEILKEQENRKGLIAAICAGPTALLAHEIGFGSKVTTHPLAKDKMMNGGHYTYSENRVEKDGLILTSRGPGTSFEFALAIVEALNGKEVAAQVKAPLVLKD

This assay deals with Parkinson's disease protein 7 (PARK7/DJ1) (human, UniProt Q99497). The assay is described as follows: primary screen, percent inhibition; read as competition with a fluorescent probe by fluorescence polarization; higher = more effect of the substance. The following applies: 100 µM. Put shortly:
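Covalent fragments at 100 μM final were incubated 2 h with 0.2 μM PARK7, then 20 nM probe JYQ-107 added for a further 2 h. Fluorescence polarization read at 480/520 nm; relative FP loss versus reference controls gave remaining enzyme activity.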
Molecule `C=CC(=O)N1CCN(c2cccc(OC(F)F)c2)CC1` showed an Inhibition % of 6.79%. For `CCOc1cc(C)c(C(C)C)cc1S(=O)(=O)n1ccnc1` the value was 6.3%. For `C=CC(=O)NC(C)c1c(C)nn(CC(F)(F)F)c1C` (stereo not drawn) the value was 4.48%. For the molecule `COCc1ccc(CNC(=O)CCl)cc1`, the Inhibition % is recorded as 6.87%. Under `CC1(C)OB(c2ccncc2)OC1(C)C` stands 4.41%; under `Sc1nnnc2ccccc12`, 3.52%.

As to `Cc1nc2ccccc2nc1SC1CCOC1=O` (stereo not drawn), the Inhibition % is recorded as 70.3%.

The molecule `O=S(=O)(F)c1cccc(S(=O)(=O)Nc2cccnc2O)c1` returned an Inhibition % of 99.4%. With `Cn1c(SC2CCOC2=O)nc2ccccc21` (stereo not drawn), the Inhibition % worked out at 12%. `C=CC(=O)NCCN1C(=O)Cc2ccccc21` displayed an Inhibition % of 11%. Under `Cl.O=C(CCl)Nc1ccc(N2CCCCC2)cc1` stands 89.3%. Under `C=CC(=O)N1CCC(c2ncc(C)s2)CC1` stands 1.87%; under `CN(C)C=CC(=O)c1cc2ccccc2o1`, 0.589%; under `O=C(CCl)NCC(=O)c1ccccc1`, 4.23%. Under `N#CCCN(C(=O)CCl)c1ccccc1F` stands 33.7%; under `CC1CC(Sc2cnccn2)C(=O)O1` (stereo not drawn), 48.8%; under `Cc1ccc(F)c(OS(=O)(=O)c2cn[nH]c2C)c1`, 11.7%.

The molecule `O=C(CCl)Nc1ccc(OCc2ccccc2)cc1` yielded an Inhibition % of 28.9%. Regarding `N#Cc1nccn1Cc1cc(F)cc(F)c1`, the Inhibition % was determined as 5.08%.

As for `O=C1CC(C(F)(F)F)N(C(=O)CCl)c2ccccc2N1` (stereo not drawn), the Inhibition % is recorded as 53%. For the molecule `O=c1onc(-c2cccnc2)n1C1C=CCCC1` (stereo not drawn), the Inhibition % was determined as 54.8%.

As for `O=C(CCl)Nc1cccc(NC(=O)c2ccccc2)c1`, the Inhibition % is on record as 7.84%. For `CN(Cc1nc2ccccc2[nH]1)S(=O)(=O)C1=CCCCC1` the value was 8.82%. `C=CC(=O)NC1CC(OCC)C12CCCCC2` (stereo not drawn) came in with an Inhibition % of 4.59%. For `O=C(CCl)Nc1cccc(Cl)c1`, the Inhibition % is 34.6%. Under `Cc1cc(B2OC(C)(C)C(C)(C)O2)on1` stands 27.5%.

`O=c1[nH]nc(-c2cccs2)o1` returned an Inhibition % of 12.1%.

(Values after PMC9574860, “Chemical Toolkit for PARK7: Potent, Selective, and High-Throughput” (Journal of Medicinal Chemistry, 2022).)
